Results as given in PubChem BioAssay (NCATS).
Records with an inconclusive call do not appear. Where a call stands in place of a potency, no number is given. Values without a mark were called inactive. Active and inactive are the calls of the source. Calls follow the shape of the dose curve; as a rule, active = well fitted inhibition curve with a large enough effect; inconclusive = small, poorly fitted or top-dose-only effect; inactive = flat fitted curve, though single readings scatter.

These molecules were tested against Calcium and integrin-binding protein 1 (Homo sapiens) (UniProt Q99828) (assay: Primary qHTS for Identification of Calcium Integrin Binding Protein 1 (CIB1) Competitor (AID 1508620; also: top concentration of the series differs between compounds)). Conditions: CIB1-GST / FITC-alphaIIb peptide fluorescence polarization; series mostly up to 57.7 µM.
Calcium and integrin-binding protein 1 (Homo sapiens), sequence (Q99828 whole entry, looked up): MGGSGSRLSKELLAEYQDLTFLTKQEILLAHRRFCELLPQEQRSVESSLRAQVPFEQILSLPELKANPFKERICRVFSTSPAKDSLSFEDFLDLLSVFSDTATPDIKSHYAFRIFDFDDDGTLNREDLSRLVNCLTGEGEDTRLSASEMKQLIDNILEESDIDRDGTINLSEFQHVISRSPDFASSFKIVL
How it was run: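 Fluorescence polarization competition: GST-tagged CIB1 (1 uM final) preincubated with compound 15 min at room temperature, then FITC-labelled alphaIIb peptide (100 nM final) added. After 15 min at room temperature, polarization read at Ex 480/Em 540.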

Question: How did the activity change, negative = inhibition turn out when `CN[C@H]1[C@@H](O[C@@H]2[C@H](O[C@@H]3[C@@H](O)[C@@H](O)[C@@H](N=C(N)N)[C@@H](O)[C@@H]3N=C(N)N)O[C@H](C)[C@@]2(O)C=O)O[C@@H](CO)[C@@H](O)[C@H]1O` was run?
Answer: The activity change, negative = inhibition was -2.24% [at 12.4 µM].

Question: With `N#CC1(c2cccc(C(=O)Nc3cc(Oc4ccc5nc(NC(=O)C6CC6)sc5n4)ccc3F)c2Cl)CC1` as the molecule, how does the Potency read?
Answer: Its Potency is “inactive”.

Question: `Cc1csc(-c2nnc(Nc3ccc(Oc4ncccc4-c4ccnc(N)n4)cc3)c3ccccc23)c1` was tested. Which Potency did it give?
Answer: Its Potency is “inactive”.

Question: With `CC(C)(OCc1nn(Cc2ccccc2)c2ccccc12)C(=O)O` as the molecule, how does the Potency read?
Answer: The Potency was “inactive”.

Question: Which Potency does the source give for `CC(=O)N1CCN(c2ccc(OCc3nn(C)c(C)c3-c3cccc4c(CCCOc5cc(C)c(Cl)c(C)c5)c(C(=O)O)n(Cc5cccnc5)c34)cc2)CC1` here?
Answer: The Potency was “inactive”.

Question: `O=C1NC(=O)C(c2cnc3ccccn23)=C1c1cn2c3c(cccc13)CN(C(=O)N1CCOCC1)CC2` was tested. Which Potency did it give?
Answer: Its Potency is “inactive”.

Question: How did the Potency turn out when `CS(=O)(=O)c1ccc(C2=C(c3ccccc3)C(=O)OC2)cc1` was run?
Answer: The Potency was “inactive”.

Question: How did the Potency turn out when `OCCn1cc(-c2ccc3c(c2)CCC3=NO)c(-c2ccncc2)n1` was run?
Answer: The Potency was “inactive”.

Question: How did the Potency turn out when `COc1nc(C)cnc1NS(=O)(=O)c1cccnc1-c1ccc(-c2nnco2)cc1` was run?
Answer: Its Potency is “inactive”.

Question: For `CN[C@@H](C)[C@H]1[C@H](O)C[C@@]2(C)[C@@H]3CC[C@H]4C(C)(C)[C@@H](NC)CC[C@@]45C[C@@]35CC[C@]12C`, which Potency is on record?
Answer: The Potency was “inactive”.

Question: With `CCCCCCOC(=O)N=C(N)c1ccc(NCc2nc3cc(C(=O)N(CCC(=O)OCC)c4ccccn4)ccc3n2C)cc1` as the molecule, how does the Potency read?
Answer: Its Potency is “inactive”.

Question: For `CC(C)(O)CC(=O)NCCn1ccc2ncnc(Nc3ccc(Oc4cccc(C(F)(F)F)c4)c(Cl)c3)c21`, which Potency is on record?
Answer: The Potency was “inactive”.
